Screen size: about 39,000 compounds; about 3,300 (8.5%) were called active. For the sample, actives were picked, then their nearest neighbours and some compounds at random.

The test relates to HepG2. Kind of test: cytotoxicity call (relative viability < 0.9). To be noted: 10 µM.
With `C[C@H]1CCCCO[C@@H](CN(C)C(=O)Nc2ccc(F)cc2)[C@@H](C)CN([C@@H](C)CO)C(=O)c2cc(NS(=O)(=O)c3ccccc3)ccc2O1`, the cytotoxicity call was “inactive”.

On to `NC[C@@H](O)c1ccc2ccccc2c1`, for which the cytotoxicity call is “inactive”.

Consider `COc1ccc(S(=O)(=O)N2C[C@@H](O)COC[C@H]3O[C@@H](CC(=O)NCc4ccc(Cl)c(Cl)c4)CC[C@@H]32)cc1`, for which the cytotoxicity call is “active”.

In the case of `COc1ccc(NC(=O)N(C)C[C@@H]2OCCCC[C@H](C)Oc3ccc(NS(=O)(=O)c4ccccc4)cc3C(=O)N([C@@H](C)CO)C[C@@H]2C)cc1`, the cytotoxicity call was “inactive”.

Take `C[C@@H]1CN([C@H](C)CO)C(=O)c2cc(NC(=O)CCCN(C)C)ccc2O[C@@H](C)CCCCO[C@@H]1CN(C)Cc1ccc(C(F)(F)F)cc1`: the cytotoxicity call is “inactive”.

With `C[C@@H]1CN([C@@H](C)CO)C(=O)c2cccc(NS(=O)(=O)c3cccs3)c2O[C@H]1CN(C)Cc1ccc(Cl)c(Cl)c1`, the cytotoxicity call was “inactive”.

For `C[C@H](CO)N1C[C@H](C)[C@H](CN(C)C(=O)Nc2ccccc2)Oc2ccc(NC(=O)Nc3ccc(C(F)(F)F)cc3)cc2C1=O`, the cytotoxicity call is “active”.

Consider `C[C@@H]1CCCCO[C@@H](CN(C)Cc2ccc(Cl)c(Cl)c2)[C@@H](C)CN([C@@H](C)CO)C(=O)c2cc(NC(=O)Nc3cccc4ccccc34)ccc2O1`, for which the cytotoxicity call was “active”.

Regarding `C[C@H](CO)N1C[C@H](C)[C@@H](CN(C)Cc2ccc(-c3ccccc3)cc2)Oc2ccc(NC(=O)CCC(F)(F)F)cc2C1=O`, the cytotoxicity call is “inactive”.

On to `C[C@@H]1CN([C@H](C)CO)C(=O)c2cc(NC(=O)c3ccccc3)ccc2O[C@@H](C)CCCCO[C@@H]1CN(C)C(=O)Cc1ccccc1`, for which the cytotoxicity call was “inactive”.

As for `COc1ccc(NC(=O)Nc2ccc3c(c2)C(=O)N([C@H](C)CO)C[C@H](C)[C@@H](CN(C)S(=O)(=O)c2ccc(F)cc2)OCCCC[C@@H](C)O3)cc1`, the cytotoxicity call was “inactive”.

On to `COc1ccc(NC(=O)Nc2ccc3c(c2)C(=O)N([C@H](C)CO)C[C@@H](C)[C@@H](CN(C)Cc2ccc(-c4ccccc4)cc2)O3)cc1`, for which the cytotoxicity call was “active”.

Consider `C[C@@H]1CN([C@@H](C)CO)C(=O)c2cc(NC(=O)c3ccncc3)ccc2O[C@@H](C)CCCCO[C@@H]1CN(C)Cc1ccccc1`, for which the cytotoxicity call was “inactive”.

For `COc1ccc(CN(C)C[C@H]2OCCCC[C@@H](C)Oc3ccc(NC(=O)Nc4ccc(C(F)(F)F)cc4)cc3C(=O)N([C@H](C)CO)C[C@@H]2C)cc1`, the cytotoxicity call is “active”.

With `O=C1O[C@@H](c2ccccc2)[C@@H](c2ccccc2)N2[C@@H](c3ccccc3OCCO)[C@]3(C(=O)Nc4ccc(C#CC5(O)CCCCCC5)cc43)[C@@H](C(=O)O)[C@H]12`, the cytotoxicity call is “inactive”.

In the case of `O=C(CCCCCNC(=O)OC[C@]12N=C3SCc4ccccc4CN3[C@H](c3ccccc3O1)[C@H]2COC(=O)c1ccccc1)NO`, the cytotoxicity call is “inactive”.

For `Cc1nnc(SCC2=C(C(=O)O)N3C(=O)[C@@H](N)[C@H]3SC2)s1`, the cytotoxicity call was “inactive”.

For the molecule `C[C@@H]1CN([C@@H](C)CO)C(=O)c2cc(NS(=O)(=O)c3cccs3)ccc2O[C@@H]1CN(C)C(=O)Nc1cccc2ccccc12`, the cytotoxicity call is “inactive”.

Turning to `C[C@@H]1CCCCO[C@@H](CN(C)S(=O)(=O)c2ccc(Cl)cc2)[C@@H](C)CN([C@H](C)CO)C(=O)c2cc(NC(=O)c3ccncc3)ccc2O1`, the cytotoxicity call was “inactive”.

As to `CN1C(=O)[C@@H]2[C@@H]3C[C@H]4[C@@H](O[C@H]1[C@H]42)[C@H]3O`, the cytotoxicity call is “inactive”.

For the molecule `Cc1noc(C)c1NC(=O)Nc1ccc2c(c1)C(=O)N([C@@H](C)CO)C[C@H](C)[C@H](CN(C)Cc1ccncc1)OCCCC[C@H](C)O2`, the cytotoxicity call is “inactive”.

`COc1ccc(S(=O)(=O)Nc2ccc3c(c2)C(=O)N([C@H](C)CO)C[C@@H](C)[C@H](CN(C)C(=O)CCC(F)(F)F)OCCCC[C@@H](C)O3)cc1`: the cytotoxicity call is “inactive”.

As for `COc1ccccc1CN1C(=O)c2ccccc2[C@](Cc2ccccc2I)(C(=O)NC2CC2)[C@@H]1c1ccc(CO)cc1`, the cytotoxicity call is “active”.

In the case of `CC(=O)N1CC2(CCN(CC(=O)N3CCOCC3)CC2)C[C@@H]1C(=O)O`, the cytotoxicity call was “inactive”.

As to `CC(C)NC(=O)N(C)C[C@@H]1Oc2ccc(NC(=O)Nc3ccc4c(c3)OCO4)cc2C(=O)N([C@@H](C)CO)C[C@@H]1C`, the cytotoxicity call is “active”.

Consider `COc1ccccc1S(=O)(=O)N(C)C[C@H]1OCc2cn(nn2)CCCC(=O)N([C@H](C)CO)C[C@@H]1C`, for which the cytotoxicity call is “inactive”.

Regarding `C(=N\c1cc(-c2ccccc2)nn1-c1ccccc1)/c1ccccc1`, the cytotoxicity call was “inactive”.

For the molecule `COc1ccc(NC(=O)Nc2cccc3c2O[C@@H](CN(C)Cc2ccc(-c4ccccc4)cc2)[C@@H](C)CN([C@H](C)CO)C3=O)cc1`, the cytotoxicity call is “inactive”.

`C[C@H](CO)N1C[C@H](C)[C@H](CN(C)C(=O)Nc2ccc(C(F)(F)F)cc2)OCCCC[C@H](C)Oc2ccc(NC(=O)CCC(F)(F)F)cc2C1=O`: the cytotoxicity call was “inactive”.

As for `O=C1O[C@H](c2ccccc2)[C@H](c2ccccc2)N2[C@H]1[C@@H](C(=O)N1CCCCCCC1)[C@]1(C(=O)Nc3ccc(C#CC4=CCCCC4)cc31)[C@H]2c1ccc(O)cc1`, the cytotoxicity call was “inactive”.

For `C[C@@H]1CCCCO[C@@H](CN(C)C(=O)Nc2ccc(C(F)(F)F)cc2)[C@H](C)CN([C@@H](C)CO)C(=O)c2cc(NS(=O)(=O)c3ccccc3)ccc2O1`, the cytotoxicity call is “inactive”.

In the case of `C[C@@H]1CCCCO[C@@H](CN(C)C(=O)C2CCCCC2)[C@H](C)CN([C@H](C)CO)C(=O)c2cc(NS(=O)(=O)c3cccs3)ccc2O1`, the cytotoxicity call is “inactive”.

Regarding `C[C@@H]1CCCCO[C@H](CN(C)Cc2ccccc2)[C@@H](C)CN([C@@H](C)CO)C(=O)c2cc(NC(=O)Nc3ccc(C(F)(F)F)cc3)ccc2O1`, the cytotoxicity call was “active”.

Take `Cc1noc(C)c1NC(=O)Nc1ccc2c(c1)CC(=O)N([C@H](C)CO)C[C@@H](C)[C@@H](CN(C)Cc1ccc(C(=O)Nc3ccccc3N)cc1)O2`: the cytotoxicity call is “inactive”.

As for `C[C@H](CO)N1C[C@H](C)[C@H](CN(C)C(=O)CCC(F)(F)F)OCCCC[C@H](C)Oc2ccc(NC(=O)CCC(F)(F)F)cc2C1=O`, the cytotoxicity call is “inactive”.

Consider `Cc1noc(C)c1NC(=O)N(C)C[C@H]1Oc2c(NS(C)(=O)=O)cccc2C(=O)N([C@@H](C)CO)C[C@H]1C`, for which the cytotoxicity call is “inactive”.

`Cc1noc(C)c1S(=O)(=O)N(C)C[C@@H]1OCCCC[C@@H](C)Oc2ccc(NC(=O)Nc3ccc(C(F)(F)F)cc3)cc2C(=O)N([C@H](C)CO)C[C@@H]1C`: the cytotoxicity call is “inactive”.

Regarding `C[C@H]1CCCCO[C@H](CN(C)Cc2ccc(C(F)(F)F)cc2)[C@@H](C)CN([C@@H](C)CO)C(=O)c2cc(NC(=O)CCC(F)(F)F)ccc2O1`, the cytotoxicity call was “active”.

As for `CN1CCN(C(=O)C[C@@H]2CC[C@H]3[C@@H](COC[C@H](O)CN3C(=O)C3CCOCC3)O2)CC1`, the cytotoxicity call was “inactive”.

With `C[C@H](CO)N1C[C@H](C)[C@H](CN(C)Cc2ccc(C(F)(F)F)cc2)Oc2ccc(NC(=O)Nc3ccc4c(c3)OCO4)cc2C1=O`, the cytotoxicity call is “inactive”.

As to `C[C@H]1CN([C@@H](C)CO)C(=O)Cc2cc(NS(=O)(=O)c3ccccc3)ccc2O[C@@H]1CN(C)Cc1ccc(Oc2ccccc2)cc1`, the cytotoxicity call is “inactive”.
